D1 potentiator: Potentiators of Human D1 Dopamine Receptor: qHTS; HEK293 TREx D1 cells, calcium flux, dopamine EC20 potentiation; potentiation, % at 10 µM; actives 0.036% (n = 360,000); in the data active means potentiation above about 30%; further: 0% is about no effect
D3 ag: qHTS of D3 Dopamine Receptor Agonist: qHTS | D3R DiscoveRx beta-arrestin cells, luminescence, 90 min | max activation, % | AID 652048, 2013 | actives 0.58% (n = 410,000); in the data active means max activation above about 30%; further: 0% is about no effect
Target sequence (P35462 whole entry, looked up): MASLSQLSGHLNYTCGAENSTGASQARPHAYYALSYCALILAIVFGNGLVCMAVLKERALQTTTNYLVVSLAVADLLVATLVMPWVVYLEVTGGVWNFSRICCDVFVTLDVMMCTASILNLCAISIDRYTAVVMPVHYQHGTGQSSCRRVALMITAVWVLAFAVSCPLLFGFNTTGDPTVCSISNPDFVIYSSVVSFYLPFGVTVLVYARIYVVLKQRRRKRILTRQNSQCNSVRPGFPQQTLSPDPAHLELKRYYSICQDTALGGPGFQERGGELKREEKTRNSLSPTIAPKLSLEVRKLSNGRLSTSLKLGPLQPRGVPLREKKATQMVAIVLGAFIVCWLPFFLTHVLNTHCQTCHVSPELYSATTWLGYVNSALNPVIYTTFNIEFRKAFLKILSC
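Agonist-mode cell screen: cells plated at 1500/well and incubated overnight at 37 °C, then exposed to library compounds for 90 min at 37 °C. Detection reagent was added for 30–60 min at room temperature, and luminescence was read.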
D1 antag: Antagonist of Human D 1 Dopamine Receptor: qHTS; D(1A) dopamine receptor (Homo sapiens), P21728; HEK293 TREx D1 cells, calcium flux, dopamine EC80; hits give low values; activity change, negative = inhibition, % at 10 µM; actives 3.2% (n = 360,000); AID 504652, 2011; in the data active means activity change below about -30%; further: on the % scale 0 is the no-effect control and ±100 the full control effect
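Using tetracycline-induced force-coupled D1 Hek293 cells and a calcium dye, signals were followed for 180 s after compound, then for 180 s after EC80 dopamine, to detect inhibitors.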
DRD3 antagonist: qHTS of D3 Dopamine Receptor Antagonist: qHTS; D(3) dopamine receptor (Homo sapiens), P35462; D3R cells, DiscoveRx beta-arrestin luminescence, antagonist mode; hits give low values; max response, negative = inhibition, %; actives 2.5% (n = 360,000); AID 652054, 2013; in the data active means max response below about -50%; further: on the % scale 0 is the no-effect control and ±100 the full control effect
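Cells expressing the human receptor were seeded at 1500 cells/well, incubated overnight at 37 degrees C in 5% CO2, then exposed to library compounds with dopamine controls for 90 minutes at 37 degrees C before luminescent detection.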
D1 agonist: Allosteric Agonists of the Human D1 Dopamine Receptor: qHTS; D(1A) dopamine receptor (Homo sapiens), P21728; HEK293 T-REx D1 cells, calcium flux, agonist mode; activation, % at 2 µM; actives 1% (n = 360,000); in the data active means activation above about 30%; further: 0% is about no effect
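Inducible HEK293 T-REx D1 cells, force-coupled to calcium signalling, were plated at 4000 cells/well with tetracycline and held overnight at 30 C. After no-wash calcium dye loading, compound-evoked calcium rise over 180 s flagged agonists.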
The depositor's hits bear a star; ? = inconclusive; . = not tested or not shown. This is a sample that favours compounds with a hit; in the whole collection about 6% have one here.

SMILES	D1 potentiator	D3 ag	D1 antag	DRD3 antagonist	D1 agonist
CS(=O)(=O)N(CC(=O)N1CCCCCC1)Cc1ccc(Cl)cc1	-3	-3	-3	-78*	5
CCOC(=O)C1CCC(CN(Cc2cccc(Br)c2)S(=O)(=O)c2ccc(C)cc2)CC1 (configuration not stated)	0	-16	22	.	32*
CCOC(=O)C1CCN(S(=O)(=O)c2cccc3nonc23)CC1	-1	-3	-6	2	4
CCCN(CCC)c1cc(C)nc2nc(-c3ccc(C(C)(C)C)cc3)nn12	4	1	2	.	1
COc1ccccc1C(=O)Nc1ccccc1OCc1cc(=O)n2cc(C)sc2n1	-3	-8	-3	.	2
Cc1c(N=C2SC(CC(=O)Nc3ccccc3)C(=O)N2CCN2CCOCC2)c(=O)n(-c2ccccc2)n1C (configuration not stated)	-1	-4	-51*	9	2
Cc1cccc(OCC(=O)NCc2cc(C)nc3ccccc23)c1	-6	-4	-34*	-8	13
O=C(CN1C(=O)COc2ccccc21)NCCCN1CCN(Cc2ccccc2)CC1	-3	-24	-8	?	0
O=C1C=C(c2ccc(-c3ccccc3)cc2)C[C@@H](c2ccc(Cl)cc2)C1	-13	-2	-36*	16	2
C/C(=N/NC(=O)c1ccccc1)C(=O)O	-1	6	-31*	4	0
CCN(CC)S(=O)(=O)c1ccc(N2CCN(CCO)CC2)nc1	-7	2	-71*	4	2
O=S(=O)(Nc1cc(Cl)ccc1-n1cncn1)c1cc(Br)ccc1Br	-10	10	-33*	17	21
Cc1ccccc1C(=O)NNC1=NCCC1	-1	0	-1	-12	3
O=C(Cc1c(F)cccc1Cl)N1CCOCC1	-4	3	-36*	1	-1
COC(=O)c1ccccc1NC(=O)CSc1nc2ccccc2nc1Cc1ccccc1OC	-4	-8	-14	.	2
CC(C)Cn1c(SCc2nc3ccccc3c(=O)[nH]2)nc2ccccc2c1=O	-7	46*	9	14	2
Cc1cc(C)c(OCC(=O)N(Cc2ccco2)Cc2ccco2)c(C)c1	-4	4	-11	.	9
O=C(c1ccccc1)c1ccc(OCCn2cnc3ccccc3c2=O)cc1	-6	2	-29	5	2
Cc1csc(NC(=O)c2ccc(OCC3CCCO3)cc2)n1 (configuration not stated)	-7	4	-59*	8	14
CCOC(=O)C1C(c2cccc(Cl)c2Cl)NC(=O)NC1(O)C(F)(F)F (configuration not stated)	-4	-2	-59*	21	-3
CC(=O)NCCCS(=O)(=O)O	.	3	.	.	.
Cc1ccc(C)n1-c1nnc(N2CCCC(C(=O)Nc3ccc(C(C)C)cc3)C2)s1 (configuration not stated)	4	-18	19	.	-3
COc1ccc(NC(=O)CN2C(=O)CC(C)(C)S(=O)(=O)c3ccccc32)cc1	-8	6	-33*	12	1
CCCCNC(=O)/C(=C\c1ccc([N+](=O)[O-])o1)NC(=O)c1ccccc1	-3	4	-39*	-4	3
COc1ccccc1N1CCN(CC(O)COc2cc(C)cc(C)c2)CC1 (configuration not stated)	-3	-31	-18	.	8
SMILES	D1 potentiator	D3 ag	D1 antag	DRD3 antagonist	D1 agonist
CCCCC(=O)NC(c1ccc([N+](=O)[O-])cc1)c1c(O)ccc2ccccc12 (configuration not stated)	-6	-20	-24	-52*	7
Cc1ccc(Cn2c(C(=O)NCCCN3CCOCC3)cc3sccc32)cc1	-7	-55	-15	-51*	2
Cc1ccc(S(=O)(=O)N2CCOCC2)cc1C(=O)NC(=S)N1CC(C)OC(C)C1 (configuration not stated)	0	6	-35*	-5	0
Cc1ccc(NC(=O)Nc2ccc(F)c(Cl)c2)cc1	-8	5	.	-19	4
Cc1ccc(F)cc1CNC(=O)C1CCC(=O)N(CCc2ccccc2)C1 (configuration not stated)	1	2	4	-11	0
O=C1N[C@@H](Cc2ccccc2)C(=O)N2CCC[C@@H]12	-2	-7	11	-16	6
Fc1ccc(Sc2nc(-c3ccccc3)nnc2C(F)(F)F)cc1	-3	-17	-2	-88*	13
CCOc1ccc(NC(=O)CCS(=O)(=O)c2ccc3nc(C)sc3c2)cc1	-4	-17	0	.	2
Cc1c(CNC(=O)C2CCC(=O)N(CCc3ccccc3)C2)cnn1C (configuration not stated)	2	-13	-33*	-25	4
CC(=O)N1CCc2cc(S(=O)(=O)CCC(=O)N3CCN(c4ccccc4F)CC3)ccc21	-4	-6	-4	-15	5
COCCC(=O)N1CCC(Oc2ccc(C(=O)N3CCCC(OC)C3)cc2)CC1 (configuration not stated)	-5	3	-35*	-3	2
COc1ccc(Cl)cc1-n1c(=S)sc2c(=O)[nH]c(SCC(=O)NCC3CCCO3)nc21 (configuration not stated)	2	-27	16	-58*	4
CNC(=O)C1CCC(Cn2c(=O)[nH]c3ccsc3c2=O)CC1 (configuration not stated)	-2	-6	-3	.	7
CCOc1ccccc1NC(=O)CSc1nnc2[nH]c(=O)cc(C)n12	-1	-17	.	.	0
COc1ccc(N2C(=O)C3CCCN3C2=O)cc1 (configuration not stated)	-2	3	-34*	6	-1
C[C@@H](C1=C(CCN(C)C)Cc2ccccc21)c1ccccn1	.	-20	.	.	.
CCN(CC)S(=O)(=O)c1ccc2c(c1)nc(CN(C)C(=O)Nc1ccc(C)c(Cl)c1)n2C	1	-20	12	.	0
Cc1cccc2cc(CN(Cc3nnnn3C3CCCCC3)C3CCCC3)c3nnnn3c12	-5	-9	-8	-65*	-1
O=C(CCC(=O)OCC(F)(F)C(F)F)Nc1ccc(F)cc1F	-4	1	-60*	6	3
